Experimental data reported in PubChem BioAssay (NCI).
About 83,000 compounds went through this panel and 20% of them were active in at least one assay; those are over-represented in the sample as a whole.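 How to read the values: 0–100, growth inhibition (40 = 60% inhibited); 0, no net growth; -100 to 0, cell death (-40 = 40% of starting cells died; -100 = all dead).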 Unmarked numbers belong to inactive results. Calls of active or inactive are those of the source. The calls were made as follows: active = growth percent below 10; inactive = the rest.

Experiments:
Assay in all cases: NCI-60 one-dose screen, 48 h (100 = growth as untreated, 0 = no growth, -100 = all killed)
Details in all cases: 10 µM unless noted
NCI-H23 lung = tested on: NCI-H23 lung
NCI-H226 lung = tested on: NCI-H226 lung
NCI-H322M lung = tested on: NCI-H322M lung
HOP-62 NSCLC = tested on: HOP-62 NSCLC
HOP-92 NSCLC = tested on: HOP-92 NSCLC
NCI-H522 lung = tested on: NCI-H522 lung
A549/ATCC NSCLC = tested on: A549/ATCC NSCLC
786-0 renal = tested on: 786-0 renal
COLO 205 colon = tested on: COLO 205 colon
DU-145 prostate = tested on: DU-145 prostate
K-562 leukemia = tested on: K-562 leukemia
MALME-3M melanoma = tested on: MALME-3M melanoma
MDA-MB-231 breast = tested on: MDA-MB-231 breast
RXF 393 renal = tested on: RXF 393 renal
SF-268 CNS = tested on: SF-268 CNS
SF-539 CNS = tested on: SF-539 CNS
UACC-257 melanoma = tested on: UACC-257 melanoma
M14 melanoma = tested on: M14 melanoma
SF-295 CNS = tested on: SF-295 CNS

Structure (SMILES)	growth (NCI-H23 lung) [%]	growth (NCI-H226 lung) [%]	growth (NCI-H322M lung) [%]	growth (HOP-62 NSCLC)	growth (HOP-92 NSCLC)	growth (NCI-H522 lung)	growth (A549/ATCC NSCLC) [%]	growth (786-0 renal) [%]	growth (COLO 205 colon)	growth (DU-145 prostate) [%]	growth (K-562 leukemia)	growth (MALME-3M melanoma) [%]	growth (MDA-MB-231 breast) [%]	growth (RXF 393 renal) [%]	growth (SF-268 CNS) [%]	growth (SF-539 CNS) [%]	growth (UACC-257 melanoma) [%]	growth (M14 melanoma) [%]	growth (SF-295 CNS) [%]
O=NN(CC(=O)NNc1ccccc1)CC(=O)NNc1ccccc1	103	85.9	85	87.8%	88.5%	52%	65.9	90.9	68.6%	68.7	11.8%	102	58.7	84.9	59.7	72	95.4	33.1	
Cc1ccc(-c2cnc3sc4ccc(Cl)cc4n23)cc1	89.7	74.6	93.4	80.3%	85.6%	78.1%	112	109	96.8%	101	110%	110	85	104	98.5	94.4	112	100	
CC(C)[C@H](CN)NC[C@H](C)NS(=O)(=O)c1ccc(C(C)(C)C)cc1	97	74.2	101	94.6%	71.9%	96.2%	98.7	90.3	105%	105	85.7%	97.8	117	89.9	93.5	96.9	96.4	97.3	104
O=[N+]([O-])c1cccc([I+]c2ccccc2)c1	49.8	59	76.6	-26.8% (active)	93.6%	50.3%	47.7	70.8	40.1%	58.5	27.3%	49.4	83.2	72.4	50.1	65.6	80.1	56.6	
C=CC[C@]1(O)CC[C@H]2[C@@H]3CCc4cc(O)ccc4[C@H]3CC[C@@]21C	112	98.9	97	104%	115%	63.9%	91.3	95.8	104%	102	56%	93.3	99.6	102	97.1	105	102	94.3	
C/C(CC(=O)NNc1ccc([N+](=O)[O-])cc1)=N\Nc1ccc([N+](=O)[O-])cc1	87.5	96.2	71.7	83%	90.5%	60.8%	56.1	55.3	48.8%	62.1	12.9%	93.4	47	118	83.8	68.2	99.6	25.5	
C#CC[C@@H]1C[C@]2(C)[C@H]3CC=C4[C@H]5[C@@H](C)[C@H](C)CC[C@]5(C(=O)NCCCCCCCCN)CC[C@@]4(C)[C@]3(C)CC[C@H]2C(C)(C)[C@H]1OC(C)=O	79.3	94.6	80.4	104%	53.1%	-1.25% (active)	46.5	80.6	-23.4% (active)	41.8	-23.4% (active)	66	56	70.4	92.9	83.8	100	29.3	
CCCCN(CCCC)CCC(=O)c1ccc(OC)c2ccccc12	111	95.7	104	101%	-13.7% (active)	90.6%	80.1	65.5	60.1%	79.4	67.1%	124	106		95	87	86.4		100
Cc1n(Cc2ccc3ccccc3n2)cc[n+]1Cc1ccc2ccccc2n1	69.8	88.1	103	90.6%	74.5%	35.9%	88.6	97.8	33.2%	94.6	36.2%	55.9	97.3	86.8	73.5	67.9	42.6	86.9	87.7
